Measurements reported in the antibiotic and cytotoxicity screens of Wong et al. (2023).
The campaign covered roughly 39,000 compounds. About 1,500 (3.8%) were called active. Many of the other results were omitted from the sample, so actives are more common in it than they were.

tested on: HSkMC (human skeletal muscle cells); assay: cytotoxicity call (relative viability < 0.9); conditions: 10 µM

Structure (SMILES)	cytotoxicity call
C[C@H](CO)N1C[C@H](C)[C@H](CN(C)Cc2ccc(C(=O)O)cc2)Oc2ccc(NC(=O)CCN3CCOCC3)cc2C1=O	inactive
C[C@@H]1CCCCO[C@H](CN(C)C(=O)CCC(F)(F)F)[C@H](C)CN([C@H](C)CO)C(=O)c2cc(NC(=O)CCC(F)(F)F)ccc2O1	inactive
COc1ccc(S(=O)(=O)Nc2ccc3c(c2)C(=O)N([C@H](C)CO)C[C@@H](C)[C@@H](CN(C)Cc2ccc(C(F)(F)F)cc2)OCCCC[C@@H](C)O3)cc1	active
C[C@@H]1CN([C@@H](C)CO)C(=O)Cc2cc(NC(=O)Nc3ccc(C(F)(F)F)cc3)ccc2O[C@@H]1CN(C)C(=O)Nc1ccc(C(F)(F)F)cc1	active
Cc1noc(C)c1NC(=O)N(C)C[C@@H]1OCCCC[C@H](C)Oc2ccc(NS(=O)(=O)c3ccc(Cl)cc3)cc2C(=O)N([C@H](C)CO)C[C@@H]1C	inactive
CO[C@H]1CN(C)C(=O)c2cc(NC(=O)NC3CCCCC3)ccc2OC[C@@H](C)N(CCc2ccccc2)C[C@@H]1C	active
C[C@H]1CN([C@@H](C)CO)C(=O)Cc2cc(NC(=O)Nc3cccc4ccccc34)ccc2O[C@H]1CN(C)CC1CCCCC1	active
C[C@@H]1CN([C@@H](C)CO)C(=O)Cc2cc(NC(=O)Nc3cccc4ccccc34)ccc2O[C@@H]1CN(C)C(=O)Nc1ccc(C(F)(F)F)cc1	active
Cc1nc(C)n(C(=O)N2CCOCC2)n1	inactive
C[C@@H]1CN([C@H](C)CO)C(=O)c2cc(NC(=O)Nc3ccc(F)cc3)ccc2O[C@@H]1CN(C)C(=O)Nc1cccc2ccccc12	active
N=C(N)N/N=C1\CCc2c(C(=N)N)cccc21	active
C[C@@H]1CN([C@@H](C)CO)C(=O)c2cccc(NC(=O)Nc3cccc4ccccc34)c2O[C@H]1CN(C)C(=O)Nc1cccc2ccccc12	inactive
C[C@H](CO)N1C[C@H](C)[C@@H](CN(C)Cc2ccc(C(=O)O)cc2)Oc2c(NS(=O)(=O)c3cn(C)cn3)cccc2C1=O	inactive
C[C@@H]1CN([C@H](C)CO)S(=O)(=O)c2ccc(C#CC3(O)CCCC3)cc2O[C@H]1CN(C)C(=O)c1ccncc1	inactive
C[C@@H]1CCCCO[C@H](CN(C)C(=O)Nc2ccc3c(c2)OCO3)[C@H](C)CN([C@@H](C)CO)C(=O)c2cc(NS(=O)(=O)c3ccc(F)cc3)ccc2O1	inactive
C[C@H]1CN([C@@H](C)CO)C(=O)c2cccc(NC(=O)Nc3ccccc3)c2O[C@@H]1CN(C)Cc1ccc(Oc2ccccc2)cc1	active
C[C@H]1CN([C@@H](C)CO)C(=O)c2c(c3ccccc3n2C)-c2ccccc2CO[C@H]1CN(C)C(=O)Nc1cccc(Cl)c1Cl	inactive
O=C(C[C@@H]1CC[C@H](NC(=O)Nc2ccc3c(c2)OCO3)[C@H](CO)O1)NCCCN1CCOCC1	inactive
COc1ccc(C#Cc2ccc3c(c2)O[C@@H](CN(C)C(C)=O)[C@@H](C)CN([C@H](C)CO)S3(=O)=O)cc1	inactive
C[C@H](CO)N1C[C@H](C)[C@H](CN(C)Cc2ccncc2)OCCCC[C@H](C)Oc2ccc(NC(=O)c3ccccc3)cc2C1=O	inactive
C[C@H](CO)N1C[C@H](C)[C@H](CN(C)CC2CC2)OCCCC[C@H](C)Oc2ccc(NC(=O)Nc3cccc4ccccc34)cc2C1=O	inactive
Nc1cc(=O)[nH]c(=O)n1-c1ccc(Cl)cc1	inactive
O=C(C[C@@H]1CC=CC[C@H](NC(=O)OCC2c3ccccc3-c3ccccc32)C(=O)OC[C@H](Cc2ccccc2)NC1=O)N[C@@H](CO)Cc1ccccc1	inactive
COc1ccc(CNC(=O)C[C@H]2C[C@H]3c4cc(NC(=O)NC5CCCC5)ccc4O[C@H]3[C@@H](CO)O2)cc1	inactive

Structure (SMILES)	cytotoxicity call
C[C@H](CO)N1C[C@H](C)[C@H](CN(C)Cc2ccc(-c3ccccc3)cc2)Oc2ccc(NS(=O)(=O)c3cccs3)cc2C1=O	inactive
CC(C)c1cccc(C(C)C)c1NC(=O)Cc1cccs1	inactive
C[C@@H]1CN([C@@H](C)CO)C(=O)c2cc(NC(=O)Nc3cccc4ccccc34)ccc2O[C@@H](C)CCCCO[C@@H]1CN(C)Cc1ccc2c(c1)OCO2	inactive
O=C(C[C@H]1CC[C@@H]2[C@H](COC[C@H](O)CN2C(=O)c2ccncc2)O1)NC1CCC1	inactive
CN1C(=O)c2cc(NC(=O)C3CCOCC3)ccc2OC[C@H]2O[C@H](CC(=O)NCc3ccc4c(c3)OCO4)CC[C@H]21	inactive
C[C@@H]1CCCCO[C@@H](CN(C)Cc2ccccc2)[C@@H](C)CN([C@H](C)CO)C(=O)c2cc(NC(=O)Nc3cccc4ccccc34)ccc2O1	inactive
CCC(=O)OCC(=O)C1(OC(=O)CC)C(C)CC2C3CCC4=CC(=O)C=CC4(C)C3(Cl)C(O)CC21C (configuration not stated)	inactive
C[C@@H]1CN([C@H](C)CO)C(=O)c2cc(NC(=O)NC3CCCCC3)ccc2O[C@@H](C)CCCCO[C@@H]1CN(C)CC1CCCCC1	inactive
C[C@@H]1CCCCO[C@H](CN(C)Cc2ccc3c(c2)OCO3)[C@@H](C)CN([C@H](C)CO)C(=O)c2cc(NS(=O)(=O)c3ccccc3)ccc2O1	inactive
Cc1ccc2c(c1)/C(=C/c1ccncc1)c1cc3ccccc3nc1-2	inactive
Cl.N=C(N)NC(=N)N1CCOCC1	inactive
C[C@@H]1CCCCO[C@H](CN(C)C(=O)c2ccccc2)[C@H](C)CN([C@@H](C)CO)C(=O)c2cc(NS(=O)(=O)c3ccccc3)ccc2O1	inactive
C[C@H]1CN([C@@H](C)CO)C(=O)c2cc(Br)cnc2O[C@@H]1CN(C)Cc1cccc(C(=O)O)c1	inactive
COc1cc(/C=C/C(=O)N2CCC=CC2=O)cc(OC)c1OC(=O)CCCCCCCCCCC(=O)Oc1c(OC)cc(/C=C/C(=O)N2CCC=CC2=O)cc1OC	inactive
C[C@@H]1CN([C@@H](C)CO)C(=O)c2c(c3ccccc3n2C)-c2ccccc2CO[C@@H]1CN(C)Cc1ccc(C(=O)O)cc1	inactive
C[C@@H]1CN([C@H](C)CO)C(=O)c2cc(NC(=O)CCCCCC(=O)Nc3ccccc3N)ccc2O[C@H]1CN(C)Cc1ccc(-c2ccccc2)cc1	active
COc1ccccc1-c1cccc(-c2nc(C(=O)NCc3ccncc3)cc3c2[C@H](CCO)N([S@@](=O)C(C)(C)C)C3)c1	active
Cc1ccc(S(=O)(=O)Nc2ccc3c(c2)CC(=O)N([C@@H](C)CO)C[C@@H](C)[C@@H](CN(C)Cc2ccc(-c4ccccc4)cc2)O3)cc1	active
C=CCn1c(=O)c2cnc(Nc3ccc(N4CCN(C)CC4)cc3)nc2n1-c1cccc(C(C)(C)O)n1	inactive
C[C@H](CO)N1C[C@H](C)[C@@H](CN(C)C(=O)Nc2cccc3ccccc23)Oc2c(NC(=O)C3CCCCC3)cccc2C1=O	inactive
C[C@@H]1CCCCO[C@@H](CN(C)C(=O)Cc2ccccc2)[C@H](C)CN([C@@H](C)CO)C(=O)c2cc(NS(=O)(=O)c3ccc(Cl)cc3)ccc2O1	inactive
C[C@H]1CN([C@@H](C)CO)C(=O)Cc2cc(NC(=O)Nc3ccc(C(F)(F)F)cc3)ccc2O[C@H]1CN(C)S(C)(=O)=O	inactive
C[C@@H]1CN([C@@H](C)CO)C(=O)Cc2cc(NC(=O)Nc3ccc(F)cc3)ccc2O[C@@H]1CN(C)S(C)(=O)=O	inactive
C[C@H]1CN([C@@H](C)CO)C(=O)c2cccc(NC(=O)NC3CCCCC3)c2O[C@@H]1CN(C)Cc1ccc(-c2ccccc2)cc1	inactive

Structure (SMILES)	cytotoxicity call
Cc1noc(C)c1S(=O)(=O)Nc1cccc2c1O[C@@H](CN(C)CC1CC1)[C@@H](C)CN([C@@H](C)CO)C2=O	inactive
CC(C)CC#Cc1ccc2c(c1)O[C@@H](CN(C)C(=O)c1cnccn1)[C@@H](C)CN([C@H](C)CO)S2(=O)=O	inactive
C[C@H]1CN([C@@H](C)CO)C(=O)c2cccc(NC(=O)CCCCCC(=O)Nc3ccccc3N)c2O[C@@H]1CN(C)Cc1ccc(-c2ccccc2)cc1	active
CC/N=c1\sc(C(=O)OC)cc(=O)n1CC	inactive
CCNC(=S)N1CCOCC1	inactive
C[C@H]1CN([C@@H](C)CO)C(=O)c2cc(NC(=O)Nc3ccc(C(F)(F)F)cc3)ccc2O[C@@H]1CN(C)Cc1ccccc1	inactive
C[C@@H]1CCCCO[C@@H](CN(C)Cc2ccncc2)[C@H](C)CN([C@H](C)CO)C(=O)c2cc(NC(=O)Nc3ccc(C(F)(F)F)cc3)ccc2O1	inactive
COc1cccc(S(=O)(=O)Nc2ccc3c(c2)OC[C@@H](C)N(C(=O)Cc2cccnc2)C[C@H](C)[C@@H](OC)CN(C)C3=O)c1	inactive
CC(C)C[C@H]1NC(=O)N(C)C1=O	inactive
O=C(C[C@@H]1CC[C@H]2[C@@H](COC[C@@H](O)CN2S(=O)(=O)c2ccccc2)O1)NCCN1CCCC1	inactive
C[C@@H]1CCCCO[C@@H](CN(C)Cc2ccc(C(F)(F)F)cc2)[C@H](C)CN([C@H](C)CO)C(=O)c2cc(NC(=O)Cc3ccccc3)ccc2O1	active
OC[C@H]1O[C@H](Nc2ccccc2)C[C@@H]1O	inactive
Cc1ccc(S(=O)(=O)N(C)C[C@@H]2Oc3ccc(NC(=O)Nc4ccc(C(F)(F)F)cc4)cc3C(=O)N([C@@H](C)CO)C[C@H]2C)cc1	inactive
C[C@H](CO)N1C[C@H](C)[C@H](CN(C)C(=O)Nc2ccc(C(F)(F)F)cc2)Oc2c(NC(=O)Nc3cccc4ccccc34)cccc2C1=O	inactive
C[C@@H]1CN([C@H](C)CO)C(=O)Cc2cc(NS(=O)(=O)c3ccc(Cl)cc3)ccc2O[C@@H]1CN(C)Cc1ccc(C(F)(F)F)cc1	active
COc1ccc(NC(=O)Nc2ccc3c(c2)C(=O)N([C@@H](C)CO)C[C@@H](C)[C@H](CN(C)C(=O)C2CCCCC2)OCCCC[C@H](C)O3)cc1	inactive
CC(C)CC#Cc1ccc2c(c1)O[C@@H](CN(C)S(=O)(=O)c1ccc(F)cc1)[C@@H](C)CN([C@@H](C)CO)S2(=O)=O	inactive
C[C@@H]1CN([C@@H](C)CO)C(=O)c2cc(NC(=O)Nc3ccc(C(F)(F)F)cc3)ccc2O[C@@H]1CN(C)Cc1ccc(C(=O)Nc2ccccc2N)cc1	inactive
COc1ccc(NC(=O)Nc2cccc3c2O[C@@H](CN(C)Cc2ccc(Cl)c(Cl)c2)[C@H](C)CN([C@@H](C)CO)C3=O)cc1	inactive
COCC(=O)N1CC[C@]2(CC1)CN([C@@H](CO)c1[nH]c3cc(ccc3c12)OC)S(=O)(=O)C	inactive
O=C(C[C@H]1C[C@H]2c3cc(NS(=O)(=O)c4ccc(F)cc4)ccc3O[C@H]2[C@@H](CO)O1)NCc1ccc(Oc2ccccc2)cc1	active
C[C@H]1CCCCO[C@@H](CN(C)C(=O)Nc2ccc3c(c2)OCO3)[C@@H](C)CN([C@@H](C)CO)C(=O)c2cc(NC(=O)c3ccncc3)ccc2O1	inactive
Cc1noc(C)c1NC(=O)Nc1cccc2c1O[C@@H](CN(C)S(=O)(=O)c1ccccc1)[C@@H](C)CN([C@H](C)CO)C2=O	inactive
Nc1ccc(S(N)(=O)=O)cn1	inactive
